Screening data from PubChem.
TMEM16A inh – inhibitors of mouse TMEM16A calcium-activated chloride channel; AID 588511; normalized B-score (activity score, 25-100; higher = stronger inhibition) at 10 µM; 1.2% of 310,000 active; HEK293 TMEM16A/YFP iodide influx fluorescence, ionomycin;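 active = ratio plate-corrected score three or more library SD toward inhibition, starting fluorescence score within five deviations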;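 note: score derived from kinetic fluorescence span divided by baseline fluorescence per well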
Target sequence (Q8BHY3 whole entry, looked up): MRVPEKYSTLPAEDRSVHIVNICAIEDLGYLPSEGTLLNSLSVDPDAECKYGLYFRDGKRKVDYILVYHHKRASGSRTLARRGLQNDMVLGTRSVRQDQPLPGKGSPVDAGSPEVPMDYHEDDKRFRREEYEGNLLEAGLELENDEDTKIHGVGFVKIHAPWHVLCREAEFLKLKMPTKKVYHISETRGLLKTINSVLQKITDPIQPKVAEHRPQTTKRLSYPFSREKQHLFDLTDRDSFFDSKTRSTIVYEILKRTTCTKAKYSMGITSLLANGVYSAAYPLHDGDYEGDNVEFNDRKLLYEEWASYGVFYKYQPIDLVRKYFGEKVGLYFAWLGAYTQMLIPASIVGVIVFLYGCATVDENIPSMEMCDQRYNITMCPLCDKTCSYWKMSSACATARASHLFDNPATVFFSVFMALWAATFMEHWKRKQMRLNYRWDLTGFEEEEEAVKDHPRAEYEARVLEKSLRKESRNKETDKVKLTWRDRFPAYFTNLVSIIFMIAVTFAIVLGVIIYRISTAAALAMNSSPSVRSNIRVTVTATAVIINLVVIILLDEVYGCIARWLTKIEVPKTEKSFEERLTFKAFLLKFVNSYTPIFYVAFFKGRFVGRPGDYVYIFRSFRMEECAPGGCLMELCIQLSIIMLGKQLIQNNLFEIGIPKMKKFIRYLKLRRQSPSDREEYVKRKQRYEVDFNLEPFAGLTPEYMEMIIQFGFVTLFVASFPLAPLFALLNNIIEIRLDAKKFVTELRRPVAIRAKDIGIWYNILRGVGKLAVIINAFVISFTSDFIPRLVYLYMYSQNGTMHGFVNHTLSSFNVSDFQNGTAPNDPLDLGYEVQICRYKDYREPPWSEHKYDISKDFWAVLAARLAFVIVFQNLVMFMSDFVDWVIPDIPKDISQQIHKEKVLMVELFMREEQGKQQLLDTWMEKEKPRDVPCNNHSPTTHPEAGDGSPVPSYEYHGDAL
CHT PAM – allosteric activators of human choline transporter CHT; AID 488977; B-score at 10 µM; 0.49% of 310,000 active; CHT-expressing cells, membrane potential dye, choline EC20; stronger effect = higher value; LV-AA mutant CHT in HEK293 cells;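 active = initial fluorescence not abnormally high and integrated response B-score, plate-corrected, over 3 SD above library mean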
CHT inh – inhibitors of human choline transporter CHT; B-score at 10 µM; CHT-expressing cells, membrane potential dye, choline response; stronger effect = lower value; Q9GZV3; 0.86% of 310,000 active; AID 488975;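 active = B-score over 3 SD under the library average, and starting fluorescence ratio not unusually high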;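 note: choline stimulus applied at its EC90 after an EC20 pre-addition; B-score computed on integrated fluorescence ratio after choline addition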
ANO1 activ – activates or potentiates the mouse TMEM16A chloride channel | Q8BHY3 | HEK293 TMEM16A/YFP-H148Q/I152L, iodide quench fluorescence; stronger effect = lower value | B-score at 10 µM | 0.3% of 340,000 active | AID 623877;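 active = fluorescence-ratio B-score plate-corrected deviation score at least 3 library SD below zero, with starting fluorescence score within 5 deviations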;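 note: channel opened by trigger with iodide after compound preincubation; score built on the fluorescence ratio of max minus min over baseline; more negative score means more quench and so TMEM16A activation or potentiation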
Of the large screens only hits and unclear results are named; the others gave an inactive call. Shown are actives, neighbours in structure and some others; about 2.3% of the full set was active somewhere.

Cn1c(SCc2nc(-c3ccccc3)no2)nnc1-c1cccs1	none
CCOC(=O)N1CCN(c2ccc(C(C)=O)cc2F)CC1	none
C#CCOCCOCCOCCNc1nc(N2CCN(C(=O)CCCCCCCCCCNC(=O)[C@@H](CCC(=O)O)n3cc(CCCCCN)nn3)CC2)nc(N2CCN(C(=O)CCCCCCCCCCNC(=O)[C@H](CCCCN)n3cc(C[C@@H](C)CC)nn3)CC2)n1	TMEM16A inh 100, ANO1 activ -5.73
Clc1ccc2[nH]c(-c3ccccc3)cc2c1	TMEM16A inh 25
COCc1ccc(C(=O)Nc2cccc(S(=O)(=O)N(C)c3ccccc3)c2)cc1	none (no result: TMEM16A inh, CHT PAM, CHT inh)
COc1ccc(/C=C/C(=O)NCc2cn(C)nc2C)cc1COc1ccc(Cl)cc1Br	TMEM16A inh 100
CCCCNc1ccc(C(CC(N)=O)NC(=O)c2ccccc2)cc1[N+](=O)[O-] (configuration not stated)	none
Cc1cn([C@@H](CCCCNC(=O)OC(C)(C)C)C(=O)NCCCCCCCCCCC(=O)N2CCN(C(=O)OC(C)(C)C)CC2)nn1	CHT inh -5.81
O=C(Cc1ccc(Br)cc1)c1ccc(O)cc1O	CHT inh -6.7
COc1ccc(NC(=O)c2cc(-c3ccncc3)nc3ccc(Br)cc23)cc1OC	TMEM16A inh 100
CCN1CCN(c2c(Cl)cccc2NC(=O)c2ccc([N+](=O)[O-])o2)CC1	CHT PAM 7.1
Cc1cc(S(=O)(=O)NCC(c2ccc(F)cc2)N2CCN(C)CC2)ccc1F (configuration not stated)	none
C#CCOCCOCCOCCNc1nc(N2CCN(C(=O)CCCCCCCCCCNC(=O)[C@H]([C@@H](C)CC)n3cc(CCCCN=C(N)N)nn3)CC2)nc(N2CCN(C(=O)CCCCCCCCCCNC(=O)[C@@H]([C@H](C)O)n3cc(C)nn3)CC2)n1	TMEM16A inh 25, ANO1 activ -24.9
Cn1c2c(sc1=O)CCC2	none (no result: TMEM16A inh, CHT PAM, CHT inh)
CCc1sc(C(=O)N2CCN(c3ccc(F)cc3)CC2)cc1C	none
O=C(CSc1nnc(-c2ccccc2)c2ccccc12)NCC1CCCO1 (configuration not stated)	ANO1 activ -6.82
CN(C)/C=C1\C(=O)ON=C1c1ccccc1	none
Cc1cc(C)cc(C(=O)NCC(=O)OCC(=O)Nc2ccc(C)cc2Br)c1	ANO1 activ -4.64
C[C@H]1COc2c(N3CCN(C)CC3)c(F)cc3c(=O)c(C(=O)O)cn1c23	CHT PAM 8.9
C#CCOCCOCCOCCNc1nc(N2CCN(C(=O)CCCCCCCCCCNC(=O)[C@@H](CCC(=O)O)n3cc(CCCCCN)nn3)CC2)nc(N2CCN(C(=O)CCCCCCCCCCNC(=O)[C@H](CO)n3cc(CCCCCN)nn3)CC2)n1	none
O=C(C[C@H]1C/C=C\CC[C@H](Cc2ccc(F)cc2)C(=O)OCCNC1=O)NCCO	none (no result: TMEM16A inh, CHT PAM, CHT inh)
CCC1CCCCN1S(=O)(=O)c1ccc(C(=O)Nc2nnc(-c3cccs3)o2)cc1 (configuration not stated)	TMEM16A inh 25
Cc1ccc(C(=O)COC(=O)CCNS(=O)(=O)c2ccccc2F)cc1	none (no result: TMEM16A inh, CHT PAM, CHT inh)
O=C(N/N=C/c1nn(-c2ccccc2)cc1-c1ccc(Cl)cc1)c1ccncc1	TMEM16A inh 25 (no result: ANO1 activ)
Cc1ccc(S(=O)(=O)N(C)c2ccc(OCC(=O)NCC3(N(C)C)CCCCC3)cc2)cc1	none
CC(=O)Nc1ccc(NC(=O)COC(=O)CCCc2c[nH]c3ccccc23)cc1	none
CCOC(=O)c1cc([N+](=O)[O-])c([N+](=O)[O-])cc1NC(C)=O	CHT inh -5.9
CC(=O)Oc1cc(C)cc2oc(=O)cc(-c3ccccc3)c12	none
O=C(c1ccc(S(=O)(=O)N2CCCCCC2)cc1)N1CCCC(C(F)(F)F)C1 (configuration not stated)	none
O=S(=O)(Nc1ccncc1)c1cc(Cl)c(Cl)cc1Cl	none
O=C(CCc1nc(-c2ccccc2)c(-c2ccccc2)o1)OCc1ccc(Br)cc1	none
CCCC(c1nnnn1Cc1cccs1)N1CCN(c2nc3ccccc3s2)CC1 (configuration not stated)	ANO1 activ -12.9
CC(=O)Nc1ccc(OCC(O)CN2CCN(S(=O)(=O)c3ccc(NC(C)=O)cc3)CC2)cc1 (configuration not stated)	TMEM16A inh 100
COc1nc(N=C(N)N)nc2ccc(C)cc12	CHT PAM 7.4 (no result: ANO1 activ)
O=c1cc(-c2ccc(O)c(O)c2)oc2cc(O[C@@H]3O[C@H](CO)[C@@H](O)[C@H](O)[C@H]3O)cc(O)c12	ANO1 activ -16 (no result: TMEM16A inh, CHT PAM, CHT inh)
CC1CCN(C(=O)CSc2nnc(CNC(=O)c3ccco3)o2)CC1	ANO1 activ -15
NS(=O)(=O)c1ccc(NC(=O)c2ccc(S(=O)(=O)N3CCCCCC3)cc2)cc1	none (no result: TMEM16A inh, CHT PAM, CHT inh)
CCN(CC)S(=O)(=O)c1cccc(-c2nnc(SCCCC(=O)c3ccc(F)cc3)o2)c1	ANO1 activ -4.6
COCCN(CC(=O)Nc1cccc(C)c1C)C(=O)C1CCN(S(=O)(=O)c2ccccc2)CC1	none (no result: TMEM16A inh, CHT PAM, CHT inh)
